We go through 24 molecules from PubChem BioAssay.

The structures appear in SMILES notation. Unmarked numbers belong to inactive results. For part of these data: Potency and affinity values are given separately. Calls of active or inactive are those of the source. Unless noted, how the calls were made is not given here.

The nature of assay [1]: antimalarial activity against Dd2 strain (AID 2302;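 active means growth inhibition above 50% at the single 2 µM test dose, taken to imply half-maximal potency below 2 µM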;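 further: 0% = DMSO untreated growth and 100% = chloroquine plus artemisinin killed control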). To be noted: P. falciparum Dd2 in RBCs, LDH growth readout, 72 h; at 2 µM; hits give high values.
Assay [2] addresses L-lactate dehydrogenase (Plasmodium falciparum (isolate CDC / Honduras)) (UniProt Q27743). Description: PfLDH activity inhibition – cell lysate, 3D7 strain, counter-screen for P. falciparum growth inhibition project (AID 2304).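 Further: 0% = vehicle and 100% = reference inhibitor.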 The settings on record: P. falciparum 3D7 crude extract, LDH APAD/NBT absorbance; at 2 µM; hits give high values. On the technique in general: The purpose of a counterscreen is to sort out artefacts and off-target activity.

The nature of assay [3]: inhibition of 3D7 malaria parasite growth – strain 3D7 (AID 2306).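 Further: 0% = DMSO wells and 100% = chloroquine plus artemisinin control wells.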 To be noted: P. falciparum 3D7 erythrocytic growth, LDH absorbance, 72 h; at 2 µM; hits give high values.
The target of assay [4] is Calcium-dependent protein kinase 1 (Plasmodium falciparum (isolate 3D7)) (UniProt P62344). Kind of assay: PfCDPK1 kinase inhibitors, biochemical, TCAMS library (AID 1159585; cut-off not given, nearly all actives have IC50 up to about 0.98 µM;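 further: inhibitors leave more ATP so luminescence rises with inhibition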). To be noted: recombinant PfCDPK1, Kinase-Glo ATP depletion luminescence. A general note: Kinase-Glo reads ATP consumption through a luciferase reaction.
Sequence of Calcium-dependent protein kinase 1 (Plasmodium falciparum (isolate 3D7)) (P62344 whole entry, looked up): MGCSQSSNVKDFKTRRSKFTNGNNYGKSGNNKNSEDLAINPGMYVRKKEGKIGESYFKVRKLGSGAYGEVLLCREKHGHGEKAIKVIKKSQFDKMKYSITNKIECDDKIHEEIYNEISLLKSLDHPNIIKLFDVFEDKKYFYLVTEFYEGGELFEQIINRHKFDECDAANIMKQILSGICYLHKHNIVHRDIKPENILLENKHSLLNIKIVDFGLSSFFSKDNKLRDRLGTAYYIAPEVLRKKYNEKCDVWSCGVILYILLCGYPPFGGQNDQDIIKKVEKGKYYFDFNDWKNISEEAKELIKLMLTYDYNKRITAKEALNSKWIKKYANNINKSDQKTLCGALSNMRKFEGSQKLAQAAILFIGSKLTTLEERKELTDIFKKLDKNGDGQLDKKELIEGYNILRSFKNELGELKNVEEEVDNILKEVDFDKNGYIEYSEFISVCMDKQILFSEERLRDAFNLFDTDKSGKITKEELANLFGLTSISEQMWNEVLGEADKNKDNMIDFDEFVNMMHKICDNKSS
The target of assay [5] is Plasmodium falciparum protein kinase 6 (PK6, PF3D7_1337100) (UniProt Q8IDW1). Kind of assay: PfPK6 kinase inhibitors, biochemical, TCAMS library (AID 1159586). To be noted: recombinant PfPK6, Kinase-Glo ATP depletion luminescence.
Sequence of Plasmodium falciparum protein kinase 6 (PK6, PF3D7_1337100) (Q8IDW1 1-305): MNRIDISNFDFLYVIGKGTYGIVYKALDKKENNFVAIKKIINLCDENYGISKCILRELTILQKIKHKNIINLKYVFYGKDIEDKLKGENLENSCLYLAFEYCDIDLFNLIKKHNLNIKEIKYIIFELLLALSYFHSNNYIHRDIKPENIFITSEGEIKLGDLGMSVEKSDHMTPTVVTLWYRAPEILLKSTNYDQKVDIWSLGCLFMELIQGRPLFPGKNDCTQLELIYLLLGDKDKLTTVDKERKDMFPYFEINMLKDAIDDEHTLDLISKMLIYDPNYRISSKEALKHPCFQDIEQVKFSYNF
The target of assay [6] is Protein kinase 7 (PK7), Plasmodium falciparum 3D7 (PF3D7_0213400) (UniProt Q7YTF7). Description: inhibition of Plasmodium PK7 catalytic activity – biochemical, TCAMS antimalarial set, Kinase-Glo luminescence (AID 1159587). To be noted: recombinant PfPK7, Kinase-Glo ATP depletion luminescence.
Sequence of Protein kinase 7 (PK7), Plasmodium falciparum 3D7 (PF3D7_0213400) (Q7YTF7 1-343): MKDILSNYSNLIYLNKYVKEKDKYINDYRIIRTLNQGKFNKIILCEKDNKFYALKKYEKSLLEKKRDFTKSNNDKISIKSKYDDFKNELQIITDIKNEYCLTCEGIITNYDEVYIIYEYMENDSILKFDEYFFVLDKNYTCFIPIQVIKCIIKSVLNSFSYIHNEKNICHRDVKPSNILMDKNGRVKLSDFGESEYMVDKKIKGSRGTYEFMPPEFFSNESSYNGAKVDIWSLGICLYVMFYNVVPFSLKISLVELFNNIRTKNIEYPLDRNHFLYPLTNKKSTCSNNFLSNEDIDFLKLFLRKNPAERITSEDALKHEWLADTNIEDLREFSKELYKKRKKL
In assay [7] the target is Calcium-dependent protein kinase 4 (Plasmodium falciparum (isolate 3D7)) (UniProt Q8IBS5). Description: PfCDPK4 kinase inhibitors, biochemical, TCAMS library (AID 1159588; cut-off not given, nearly all actives have IC50 up to about 0.91 µM). The settings on record: recombinant PfCDPK4, Kinase-Glo ATP depletion luminescence.
Sequence of Calcium-dependent protein kinase 4 (Plasmodium falciparum (isolate 3D7)) (Q8IBS5 whole entry, looked up): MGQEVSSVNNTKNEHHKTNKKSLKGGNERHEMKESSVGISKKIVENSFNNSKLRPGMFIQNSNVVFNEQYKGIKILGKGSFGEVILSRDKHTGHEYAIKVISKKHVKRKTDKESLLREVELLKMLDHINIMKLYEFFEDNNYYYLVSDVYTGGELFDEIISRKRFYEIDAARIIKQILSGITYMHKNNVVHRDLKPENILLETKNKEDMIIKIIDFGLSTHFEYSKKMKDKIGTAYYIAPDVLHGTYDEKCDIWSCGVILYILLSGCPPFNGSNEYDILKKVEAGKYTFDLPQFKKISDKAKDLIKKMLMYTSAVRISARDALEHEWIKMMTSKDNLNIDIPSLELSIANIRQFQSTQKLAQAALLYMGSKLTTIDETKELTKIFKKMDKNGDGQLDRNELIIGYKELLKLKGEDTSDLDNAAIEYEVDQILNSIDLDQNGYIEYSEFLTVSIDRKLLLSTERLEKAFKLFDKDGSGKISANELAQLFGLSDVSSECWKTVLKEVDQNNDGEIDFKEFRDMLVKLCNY

Sequence of L-lactate dehydrogenase (Plasmodium falciparum (isolate CDC / Honduras)) (Q27743 whole entry, looked up): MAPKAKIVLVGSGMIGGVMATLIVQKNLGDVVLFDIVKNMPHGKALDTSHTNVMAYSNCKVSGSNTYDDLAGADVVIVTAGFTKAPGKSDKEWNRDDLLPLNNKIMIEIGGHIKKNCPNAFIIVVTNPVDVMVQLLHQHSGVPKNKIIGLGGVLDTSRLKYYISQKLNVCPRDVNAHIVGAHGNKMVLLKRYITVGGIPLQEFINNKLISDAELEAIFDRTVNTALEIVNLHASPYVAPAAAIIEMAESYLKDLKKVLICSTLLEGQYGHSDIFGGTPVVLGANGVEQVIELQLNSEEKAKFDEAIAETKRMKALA

The inhibition is the relative decrease from the control value, in per cent. For the molecule `Cc1[nH]c(C)c(-c2ccc(Oc3ccc(C(F)(F)F)cc3)cc2)c(=O)c1Br`, the growth inhibition in assay [1] and in assay [3] was 97% (active) in each case. In assay [2], the inhibition is -8%. The result in assay [4], in assay [5], in assay [6] and in assay [7] was inactive.

`CN(Cc1cnc2nc(N)nc(N)c2n1)c1ccc(C(=O)N[C@H](CCC(=O)OC(C)(C)C)C(=O)N[C@@H](CCC(=O)OC(C)(C)C)C(=O)OC(C)(C)C)cc1`: the growth inhibition in assay [1] is 1%; in assay [3] it was 85% (active). Besides, in assay [2], the inhibition is -6%. For the same molecule, the outcome in assay [4], in assay [5], in assay [6] and in assay [7] was inactive.

For `COc1cccc(Cn2ccc3c4c(N)nc(N)nc4ccc32)c1`, the growth inhibition in assay [1] is 96% (active); in assay [3], 99% (active). In addition, in assay [2], the inhibition is -2%. The outcome in assay [4], in assay [5], in assay [6] and in assay [7] was inactive.

Consider `CC1CCN(Cc2c(O)ccc3c(CN4CCC(C)CC4)c(O)ccc23)CC1`, for which the growth inhibition was 86% (active) in assay [1] and 102% (active) in assay [3]. Moreover, the inhibition in assay [2] was -3%. The result in assay [4], in assay [5], in assay [6] and in assay [7] was inactive.

Turning to `CC(C)(C)OC(=O)N[C@@H](CS(=O)(=O)CCN=C(N)COCc1ccccc1)C(=O)OC(C)(C)C`, the growth inhibition in assay [1] is 76% (active); in assay [3], 88% (active). For the same molecule, the inhibition in assay [2] is 4%. The result in assay [4], in assay [5], in assay [6] and in assay [7] was inactive.

Consider `CCNCCCC(C)Nc1ccnc2cc(Cl)ccc12` (stereo not drawn), for which the growth inhibition is -3% in assay [1] and 100% (active) in assay [3]. Further, the inhibition in assay [2] was 0%. For the same molecule, the outcome in assay [4], in assay [5], in assay [6] and in assay [7] was inactive.

As to `CC(C)c1ccc(Cn2cc(-c3ccncc3)c3cc(OCc4ccccc4)ccc32)cc1`, the growth inhibition was 88% (active) in assay [1] and 99% (active) in assay [3]. Moreover, the inhibition in assay [2] is -1%. For the same molecule, the outcome in assay [4], in assay [5], in assay [6] and in assay [7] was inactive.

As for `Cc1cc(=O)c(-c2ccc(S(=O)(=O)c3ccc(Cl)cc3)cc2)c(C)[nH]1`, the growth inhibition in assay [1] was 80% (active); in assay [3], 92% (active). In assay [2], the inhibition was 4%. Besides, the result in assay [4], in assay [5], in assay [6] and in assay [7] was inactive.

Consider `CCN(Cc1cccc2ccccc12)c1ccc2nc(N)nc(N)c2c1`, for which the growth inhibition in assay [1] and in assay [3] was 100% (active) in each case. For the same molecule, the inhibition in assay [2] is 3%. Also, the outcome in assay [4], in assay [5], in assay [6] and in assay [7] was inactive.

In the case of `COc1ccc(Cc2cnc(N)nc2N)cc1OCCCOc1ccccc1`, the figures for the growth inhibition in assay [1] and in assay [3] were 4% and 91% (active), respectively. Also, the inhibition in assay [2] was 6%. The outcome in assay [4], in assay [5], in assay [6] and in assay [7] was inactive.

For `Cc1nc2nc(N)nc(N)c2c(C)c1Cc1ccc([N+](=O)[O-])cc1`, the growth inhibition in assay [1] is 11%; in assay [3] it was 98% (active). Moreover, the inhibition in assay [2] is -1%. Further, the result in assay [4], in assay [5], in assay [6] and in assay [7] was inactive.

Regarding `NC(N)=NC(=O)Nc1ccc(Cl)c([N+](=O)[O-])c1`, the growth inhibition in assay [1] was 9%; in assay [3], 97% (active). Also, in assay [2], the inhibition was -8%. The result in assay [4], in assay [5], in assay [6] and in assay [7] was inactive.

On to `Cc1[nH]c(C)c(-c2ccc(Oc3ccc(F)cc3)cc2)c(=O)c1Br`, for which the growth inhibition in assay [1] was 98% (active); in assay [3], 100% (active). The inhibition in assay [2] was -1%. In addition, the result in assay [4], in assay [5], in assay [6] and in assay [7] was inactive.

For `COc1ccc(Cc2c(Cl)nc3nc(N)nc(N)c3c2C)cc1`, the results for the growth inhibition in assay [1] and in assay [3] were 3% and 94% (active), respectively. Moreover, in assay [2], the inhibition is 6%. The outcome in assay [4], in assay [5], in assay [6] and in assay [7] was inactive.

On to `CC(=O)Nc1ccc(OCCCCCOc2ccc(NC(C)=O)cc2Cl)c(Cl)c1`, for which the growth inhibition in assay [1] is 0%; in assay [3], 93% (active). In assay [2], the inhibition is -7%. Moreover, the outcome in assay [4], in assay [5], in assay [6] and in assay [7] was inactive.

For the molecule `Cc1[nH]c(C)c(-c2ccc(Oc3cc(Cl)cc(Cl)c3)cc2)c(=O)c1Br`, the figures for the growth inhibition in assay [1] and in assay [3] were 97% (active) and 96% (active), respectively. Moreover, the inhibition in assay [2] is -6%. For the same molecule, the outcome in assay [4], in assay [5], in assay [6] and in assay [7] was inactive.

Consider `O=C(NCCCCN1CCN(c2nsc3ccccc23)CC1)c1ccccc1C(=O)NCCCCN1CCN(c2nsc3ccccc23)CC1`, for which the values for the growth inhibition in assay [1] and in assay [3] were 22% and 100% (active), respectively. For the same molecule, the inhibition in assay [2] is -8%. Besides, the result in assay [4], in assay [5], in assay [6] and in assay [7] was inactive.

With `CCOc1cc(Cc2cnc(N)nc2N)cc(Br)c1OC`, the growth inhibition is 3% in assay [1] and 83% (active) in assay [3]. The inhibition in assay [2] was 5%. The result in assay [4], in assay [5], in assay [6] and in assay [7] was inactive.

Turning to `CC(=NNC(=S)NCc1ccco1)c1ccccn1`, the figures for the growth inhibition in assay [1] and in assay [3] were 100% (active) and 99% (active), respectively. The inhibition in assay [2] was -6%. Also, the result in assay [4], in assay [5], in assay [6] and in assay [7] was inactive.

Take `Cc1[nH]c(C)c(-c2ccc(Cl)cc2)c(=O)c1I`: the growth inhibition was 96% (active) in assay [1] and 93% (active) in assay [3]. The inhibition in assay [2] was -5%. Also, the result in assay [4], in assay [5], in assay [6] and in assay [7] was inactive.

In the case of `c1ccc2c(CNCCCN3CCN(CCCNCc4c5ccccc5cc5ccccc45)CC3)c3ccccc3cc2c1`, the growth inhibition in assay [1] is 100% (active); in assay [3], 101% (active). Besides, the inhibition in assay [2] was 0%. Further, the result in assay [4], in assay [5], in assay [6] and in assay [7] was inactive.

`CCCc1cc2c3c(N)nc(N)nc3ccc2n1CC`: the values for the growth inhibition in assay [1] and in assay [3] were 6% and 96% (active), respectively. Moreover, in assay [2], the inhibition is -1%. In addition, the outcome in assay [4], in assay [5], in assay [6] and in assay [7] was inactive.

For the molecule `Cc1nc(C)c(-c2ccc(Oc3ccc(OC(F)(F)F)cc3)cc2)c(OC(=O)c2ccccc2)c1Cl`, the growth inhibition in assay [1] and in assay [3] was 97% (active) each time. Further, the inhibition in assay [2] is 2%. Also, the outcome in assay [4], in assay [5], in assay [6] and in assay [7] was inactive.

For the molecule `Cc1nc2nc(N)nc(N)c2c(C)c1Cc1ccc(N)cc1`, the growth inhibition was -2% in assay [1] and 97% (active) in assay [3]. Also, the inhibition in assay [2] was -4%. Moreover, the result in assay [4], in assay [5], in assay [6] and in assay [7] was inactive.
